# Sampled rows, rich in hits. Any-hit rate of the full collection: about 2.4%.
# CHRM1 agonist – agonists of human M1 muscarinic receptor | P11229 | CHO-K1 hM1, Fluo-8 calcium fluorescence, agonist mode; 0% DMSO, 100% acetylcholine EC100 | activation, % at 3 µM | hit rate 0.33% among 360,000 | AID 588814;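 active = activation above the run's mean compound activation plus 3 SD, cut at about 16% in these data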;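 note: peak over basal fluorescence ratio within a 140 s kinetic read after compound addition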
# Target sequence (P11229 whole entry, looked up): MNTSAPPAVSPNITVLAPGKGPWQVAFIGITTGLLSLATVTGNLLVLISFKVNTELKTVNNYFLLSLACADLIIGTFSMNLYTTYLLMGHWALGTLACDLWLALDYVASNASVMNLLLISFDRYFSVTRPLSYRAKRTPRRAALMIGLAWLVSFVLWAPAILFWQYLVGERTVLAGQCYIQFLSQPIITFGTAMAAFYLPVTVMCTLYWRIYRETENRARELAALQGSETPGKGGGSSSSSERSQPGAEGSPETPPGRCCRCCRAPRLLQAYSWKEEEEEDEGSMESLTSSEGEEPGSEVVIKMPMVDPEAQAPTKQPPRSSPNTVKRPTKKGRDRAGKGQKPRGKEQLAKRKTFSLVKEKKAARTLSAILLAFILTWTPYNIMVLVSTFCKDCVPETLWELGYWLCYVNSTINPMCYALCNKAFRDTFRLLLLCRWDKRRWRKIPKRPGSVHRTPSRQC
# CHO-K1 Ca antag – counter-screen for M1 antagonists: effect in parental CHO-K1 cells; ATP-induced calcium, Fluo-8 fluorescence; inhibition, % at 3 µM; hit rate 0.6% among 360,000; AID 602250;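 active = inhibition above a per-plate cutoff, the plate's mean sample inhibition plus 3 SD, cut at about 24% in these data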;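 note: 0% = DMSO plus EC80 ATP and 100% = DMSO alone without ATP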
# CHRM1 PAM – positive allosteric modulators of human M1 muscarinic receptor; CHO-K1 hM1, Fluo-8 calcium fluorescence, ACh EC20; 0% = ACh EC20, 100% = maximal ACh; activation, % at 3 µM; hit rate 0.088% among 360,000; in the data active = activation above about 19%, passing the limit was not always enough
# CHO-K1 Ca ag – counter-screen for M1 agonists: effect in parental CHO-K1 cells. Fluo-8 calcium fluorescence; scaled to maximal ATP response, vehicle zero. activation, % at 3 µM. hit rate 0.48% among 360,000; in the data active = activation above about 15%;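 note: untransfected CHO-K1 host cells lacking M1 receptor as counterscreen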
# CHO-K1 Ca PAM – M1 PAM counterscreen hit in parental CHO-K1 cells; ATP EC20, Fluo-8 calcium fluorescence; 0% at ATP EC20, 100% at ATP max; activation, % at 3 µM; hit rate 0.02% among 360,000; AID 602247;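 active = activation above the run cutoff, the mean activation of all test compounds plus 3 SD, cut at about 40% in these data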;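 note: peak over basal fluorescence ratio in a 140 s read after ATP addition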
# M1 antag – antagonists of human M1 muscarinic receptor | P11229 | CHO-K1 hM1, Fluo-8 calcium fluorescence, ACh EC80 antagonist | inhibition, % at 3 µM | hit rate 1.3% among 360,000;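 active = percent inhibition above its own plate's cutoff, namely the mean of that plate's compound wells plus 3 SD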;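 note: peak over basal fluorescence ratio during 140 s after agonist addition; 0% = ACh EC80 plus DMSO and 100% = DMSO alone without agonist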
# Active calls of the source: *.
SMILES,CHRM1 agonist,CHO-K1 Ca antag,CHRM1 PAM,CHO-K1 Ca ag,CHO-K1 Ca PAM,M1 antag
COCCCNc1ccn2nc(-c3ccccc3)cc2n1,-1.7,-0.9,5.0,0.6,2.1,-17.4
CCN(C(=O)CSc1nc2ccc(Cl)cc2[nH]1)C1CCS(=O)(=O)C1 (stereo not drawn),-4.0,-11.5,6.1,0.8,17.6,-8.1
COc1ccccc1OCC(=O)N/N=C1\CCCCc2ccccc21,-3.3,-9.9,6.4,3.5,2.2,-6.7
COc1ccc(C2(C)NC(=O)N(CC(=O)Nc3cccnc3Cl)C2=O)cc1 (stereo not drawn),10.2,-0.2,8.0,6.0,-2.6,-7.3
CCC[C@@H](CN1CCC[C@H]1CN1C(N)=NC[C@@H]1Cc1ccccc1)N1C[C@@H]([C@H](C)CC)N(CCCC2CCCC2)C1=N,-10.6,1.4,-31.1,0.3,-15.7,81.6*
CCc1ccc(NS(=O)(=O)c2c(C)noc2C)cc1,-5.3,7.0,-22.2,0.1,-10.7,39.9*
CCCOc1ccc(Br)cc1CSC(=N)N,-2.9,20.9,-15.6,35.7*,0.0,26.2*
O=[N+]([O-])c1cc([N+](=O)[O-])c(Oc2cccc3ccccc23)cc1NN1CCCCC1,9.7,-15.6,29.6*,-0.1,3.4,-9.2
Cc1cc(NC(=O)COC(=O)c2n[nH]c3ccccc23)no1,-0.8,28.9*,0.8,0.3,-8.1,-1.3
CCCCNS(=O)(=O)NC(=O)C1=C(N2CCCC2)COC1=O,-6.6,26.7*,-12.6,-0.6,-20.9,25.9
CCC1CCCCN1CCCNC(=O)CN1C(=O)CSc2ccc(S(=O)(=O)N3CCC(C)CC3)cc21 (stereo not drawn),-6.1,-6.6,-13.6,0.1,-4.0,38.7*
O=C1C(=O)N(C/C=C/c2ccccc2)c2ccccc21,24.1*,-14.7,16.8,0.9,8.4,-16.5
CN(C)c1ccc(/C=C/c2ccc3c4ccccc4ccc3[n+]2-c2ccccc2)cc1,2.4,40.7*,-25.5,15.7*,-12.8,64.5*
CC1=C(C(=O)OC2CCCCCC2)C(c2ccc(C)o2)C2=C(CCCC2=O)N1 (stereo not drawn),6.1,12.9,10.5,0.3,-3.3,-5.2
Cc1ccc(Cl)cc1NC(=O)C1CC1c1ccccc1 (stereo not drawn),-5.3,-8.5,0.6,-0.1,-13.3,-9.2
Cc1ccccc1-c1nc(NCCN(C)C)nc2ccsc12,-8.1,1.5,-29.1,1.4,7.6,88.2*
O=C(CN1C(=O)NC(c2ccc(F)cc2)C1=O)Nc1ccc2c(c1)OCCO2 (stereo not drawn),-1.9,13.9,-3.5,0.2,-25.0,-2.2
O=C(CCN1CCN(C(c2ccccc2)c2ccccc2)CC1)N/N=C/c1ccc(O)cc1,-10.8,-3.3,-26.9,1.6,9.9,36.9*
Cc1ccc(NC(=O)CCC(=O)OCC(=O)c2ccc(Oc3ccc([N+](=O)[O-])cc3)cc2)c(C)c1,2.1,29.9*,2.3,1.1,-0.8,9.6
c1ccc(-c2csc3ncnc(NCC4COc5ccccc5O4)c23)cc1 (stereo not drawn),-8.3,23.1,-15.8,4.4,17.2,32.8
CCOC(=O)c1cccc(N/C=C/C(=O)c2ccc(OC)c(OC)c2)c1,-0.1,18.4,-11.3,2.8,-5.2,29.0*
Cc1sc2ncnc(NCC(O)c3ccccc3)c2c1C (stereo not drawn),-1.3,14.4,-10.9,17.5*,7.2,15.6
COc1ccc(C(CNC(=O)c2cccc(S(=O)(=O)N3CCCC3)c2)N2CCCC2)cc1 (stereo not drawn),-7.1,-10.2,-7.2,0.5,1.8,6.6
Cc1ccc(N(C(=O)C2CCCC2)C2C=CS(=O)(=O)C2)cc1 (stereo not drawn),-1.1,3.2,-7.4,-0.1,-2.2,-1.0
CN(C1(C)CCS(=O)(=O)C1)S(=O)(=O)c1ccc2ccccc2c1 (stereo not drawn),0.0,-5.2,17.6,1.2,3.5,-5.8
N/C(=N\OC(=O)c1csnn1)c1ccc(C(F)(F)F)cc1,-4.0,-12.7,3.5,0.7,16.8,-8.5
Cn1cccc1/C=C1\Cc2ccccc2C1=O,-7.0,-14.0,3.6,1.9,22.6,-7.4
Cc1ccc(S(=O)(=O)N(C)C)cc1[N+](=O)[O-],-3.8,-14.6,4.0,0.9,22.4,-13.5
N#Cc1c(-c2ccccc2Cl)cc(C2CC2)nc1N,42.4*,-16.8,8.1,25.3*,42.6*,-3.4
